Bioassay records deposited in PubChem BioAssay by National Center for Advancing Translational Sciences (NCATS).
This is a sample that favours compounds with a hit; in the whole collection about 12% have one here.
PLK1 PBD inh: PLK1 (human) polo-box domain binding inhibition; P53350; Potency, µM, for inactives: max response, negative = inhibition, hits mostly inhibitors; 2.8% of 360,000 active; Plk1 PBD binding of FITC phosphopeptide, fluorescence polarization; AID 720504; further: series mostly up to about 57 µM; on the % scale 0 is the no-effect control and ±100 the full control effect; nearly all actives have a fitted effect of over 65% in size
BAZ2B inh: inhibitors of human BAZ2B bromodomain; AlphaScreen BAZ2B-H3K14Ac peptide displacement; Potency, µM (top dose mostly 114 µM), inactives show at the top dose activity change, negative = inhibition, hits mostly inhibitors; 4.4% of 360,000 active; AID 504333; further: on the % scale 0 is the no-effect control and ±100 the full control effect; nearly all actives have a fitted effect of over 60% in size
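BAZ2B 50 nM plus b-H3(5-23)K14Ac 50 nM, PBS pH 7.4/0.01% Tween-20, 30 min RT; compound added (max 110 uM), 30 min RT; streptavidin donor/Ni-chelate acceptor beads 10 ug/mL final, 20 min dark; AlphaScreen read.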
JMJD2A Tudor: JMJD2A Tudor domain (human) inhibition; AlphaScreen JMJD2A-Tudor / H3K4me3 peptide binding; Potency, µM (highest dose often 114 µM), for inactives: top-dose activity change, negative = inhibition, most hits filed as inhibitors; O75164; 4.4% of 390,000 active; further: on the % scale 0 is the no-effect control and ±100 the full control effect; nearly all actives have a fitted effect of over 50% in size
Sfp PPTase inh: inhibitors of Bacillus subtilis Sfp phosphopantetheinyl transferase | Potency, µM, inactives show largest response in the series, negative = inhibition, actives largely listed as inhibitors | AID 1490 | 3.5% of 310,000 active | Biochemical Sfp PPTase activity, qHTS | Q9F4F7;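 further: the enzyme is Sfp with the accession as filed and its product quenches rhodamine fluorescence; 0% = enzyme reaction without inhibitor and -100% = no enzyme wells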
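Step 1, compound plus 15 nM Sfp-PPTase, 15 min, room temperature. Step 2, add rhodamine-CoA (5 uM) and BHQ-2-YbbR (12.5 uM). Step 3, read 525/598 nm fluorescence at 0 and 30 min.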
G9a inh: blocks human histone lysine methyltransferase G9a. Q96KQ7. G9a H3K9 monomethylation, AlphaScreen, 2 h. Potency, µM (titrated, usually from 102 µM), without a hit: at the top dose activity, negative = inhibition, usual class: inhibitors. 8.8% of 350,000 active. AID 504332; further: on the % scale 0 is the no-effect control and ±100 the full control effect; nearly all actives have a fitted effect of over 75% in size
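Step 1: enzyme (final 20 nM) with compound, 15 min RT. Step 2: substrate peptide 500 nM and SAM 20 uM, 2 h RT. Step 3: anti-H3K9me1 antibody and AlphaScreen beads, 10 min, then plate read.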
HP1b chromo inh: inhibitors of HP1-beta chromodomain binding to methylated histone tails | Potency, µM (doses to about 114 µM), for the others: at the highest dose activity change, negative = inhibition, actives largely listed as inhibitors | AlphaScreen HP1-beta / biotin-H3K9me3 peptide binding | 0.56% of 390,000 active; further: nearly all actives have a fitted effect of over 70% in size
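AlphaScreen: HP1-beta (50 nM) preformed 30 min with biotin-H3(1-18)K9me3 peptide (50 nM) in PBS pH 7.4, 0.01% Tween-20. Compound added for 30 min at RT, then streptavidin donor/nickel chelate acceptor beads (10 ug/mL) for 30 min.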
The depositor's hits bear a star; ? = inconclusive; . = no result shown; [ ] = dose if it differs, or a comment. The call rests on the fitted dose curve; in most records, active means well fitted curve in the direction sought with a large enough effect; inconclusive means small, poorly fitted or top-dose-only effect, or another doubt; inactive means no such curve, though single readings can be large; an effect the other way counts as inactive or inconclusive. Potency means the concentration at half of the fitted maximal effect.

SMILES	PLK1 PBD inh	BAZ2B inh	JMJD2A Tudor	Sfp PPTase inh	G9a inh	HP1b chromo inh
CC(=O)Nc1ccc(Oc2cc(NC(C)=O)cc([N+](=O)[O-])c2)cc1	7.5µM*	-14%	18µM*	16%	2%	?
CCCNC(=O)C1(C)CCN(CCC(=O)c2ccc(Br)cc2)C1 (stereo unspecified)	11µM*	.	.	.	.	.
Cc1cc(NC(=O)c2cccnc2)ccc1Br	-10%	6%	-4%	-6%	.	51%
NS(=O)(=O)c1ccc(N=Nc2ccc(=O)[nH]c2O)cc1	27µM*	45µM*	35µM*	?	-31%[2.33 µM]	50µM*
CCCN(C)C1CN(Cc2cn(CCCC(=O)OC)nn2)S(=O)(=O)C1 (stereo unspecified)	0%	.	.	.	.	.
CN(C(=O)CSc1cn(CC(=O)N2CCCC2)c2ccccc12)c1ccccc1	.	-19%	4%	.	-1%[59 µM]	30%
CC(NC(=O)c1ccnc(C(C)(C)C)c1)c1ccccc1 (stereo unspecified)	-1%	6%	-4%	8%	-9%[12.7 µM]	15%
Cc1c(Nc2nc3ccccc3nc2NS(=O)(=O)c2ccccc2)c(=O)n(-c2ccccc2)n1C	-11%	-5%	-14%	-7%	-35%[59 µM]	12%
Cc1cccc2nc(-c3ccc(N(C)C)cc3)c(Nc3ccc4c(c3)OCO4)n12	.	.	-29%	.	2.2µM*	18%
COCC(C)NC(=O)NC1(C(F)(F)F)Oc2ccc(Cl)cc2O1 (stereo unspecified)	-12%	12%	-15%[57.1 µM]	-28%	35µM*	3%
O=C(O)CSCC(=O)c1ccccc1	-23%	.	-7%	-18%	-44%[59 µM]	53%
CCCCOc1cccc(C(=O)NNC(=S)NC2CCCCC2)c1	-20%	5%	-19%	6%	-21%[59 µM]	5%
Cc1ccc(OCCN2CCCC2)cc1	-3%	-39%	18µM*	4%	22µM*	?
O=S(=O)(c1cc(Br)c(Br)s1)N1CCN(c2ccccc2)CC1	.	5%	3%	.	-6%[59 µM]	54%
Cc1c(OCC(=O)NCCCN2CCOCC2)ccc2c1oc(=O)c1ccccc12	-5%	-15%	-13%	10%	4%	23%
O=c1[nH]c(=O)c2[nH]c(=O)n(-c3ccccc3)c2[nH]1	-10%	.	-6%	.	.	2%
Oc1ccc(Nc2nc(-c3ccc(O)cc3)cs2)cc1	-13%	28µM*	?	6%	?	?
CCOC(=O)N1CCc2c(sc(NCc3cc(OC)ccc3OC)c2C(=O)Nc2cc(OC)ccc2OC)C1	.	32µM*	?	.	7.1µM*	-7%
O=S1(=O)N=C(Oc2ccccc2)c2ccccc21	-10%	6%	89µM*	-7%	-2%[59 µM]	10%
CCOC(=O)CSc1ccc(C(=O)Nc2ccc(OC)cc2)cn1	-16%	-10%	-9%	28%	-5%[12.7 µM]	18%
O=C(CCn1c(=S)[nH]c2ccccc2c1=O)NCCc1ccc(Cl)cc1	-12%	-13%	-27%	14%	8%	2%
Cn1c(Cn2c(=O)sc3ccccc32)nnc1SCC(=O)NC1CCCC1	24µM*	4%	-32%	31%	12%[59 µM]	22%
Cc1cc(C(=O)C(C)OC(=O)c2ccc(NC(=O)CC#N)cc2)c(C)n1-c1ccc(OC(F)F)cc1 (stereo unspecified)	-10%	-30%	?	.	17%[12.7 µM]	-12%
COc1ccc(C2=NN(C(=O)CSc3nnc(C)n3C)C(c3ccco3)C2)cc1 (stereo unspecified)	-5%	-5%	-21%	-2%	50µM*	25%
COc1ccc(NC(=O)c2oc3ccccc3c2NC(=O)Cc2coc3c(C)c(C)ccc23)cc1	.	-3%	-5%	.	-4%[59 µM]	32%
SMILES	PLK1 PBD inh	BAZ2B inh	JMJD2A Tudor	Sfp PPTase inh	G9a inh	HP1b chromo inh
Cc1ccc2c(=O)c(C(=O)c3ccccc3)cn(CC(=O)Nc3ccc4c(c3)OCCO4)c2n1	.	3%[57.1 µM]	-4%	.	-2%[59 µM]	19%
CCN1CCSc2ccc(C(=O)NC(C)c3ccccc3)cc21 (stereo unspecified)	.	-39%	?	.	-32%[59 µM]	27%
c1cc(NC2CC2)nc(-c2ccoc2)n1	.	.	.	79µM*	0%[0.501 µM]	.
Cc1ccccc1OCC(=O)NN1Cc2ccccc2C1=N	27µM*	-17%	0%[11.4 µM]	12%	-37%	1%
N#CC1=C2N=C(N)c3ccccc3N2C2=C(C(=O)CCC2)C1c1ccccc1F (stereo unspecified)	-6%	?	?	5%	-39%	-11%
O=C(Nc1ccc(S(=O)(=O)Nc2nccs2)cc1)c1cc(-c2ccccc2)nc2ccccc12	?	?	32µM*	4%	7.9µM*	?
O=C1c2ccccc2C(=O)N1c1cccc(N2C(=O)c3ccccc3C2=O)n1	.	.	-9%	.	.	39%
COc1cc(C(=O)Nc2ccccc2NC(=O)c2cc(OC)c(OC)c(OC)c2)cc(OC)c1OC	-6%	3%	-22%	-19%	15%	21%
COc1cccc(/C=N/Nc2ccnc(=O)[nH]2)c1O	1%	50µM*	?	15%	15%	47%
CCOc1cccc(C2C=C(c3ccc4c(c3)OCO4)NC(c3ccc(Cl)cc3)N2)c1O (stereo unspecified)	.	.	-9%[57.1 µM]	.	.	-9%[57 µM]
CCn1c(-c2cc(C3CC3)nc3ccccc23)n[nH]c1=S	-23%	-32%	50µM*	-8%	2.2µM*	21%
CC(=O)Nc1sc2c(c1CN1CCN(c3ccc(F)cc3)CC1)CCCC2	1%	50µM*	?	3%	45µM*	-36%
CCOc1ccc(/C=C/c2nc(C#N)c(NC(C)CC)o2)cc1 (stereo unspecified)	.	-28%	-16%	.	4%[59 µM]	15%
COc1cc(NC(=O)c2ccc(N3CC4CC(C3)c3cccc(=O)n3C4)c(NC(=O)c3ccncc3)c2)cc(OC)c1OC (stereo unspecified)	-5%	-6%	-3%	1%	?	20%
Cn1cccc1/C=N/NC(=O)CNc1ccc2ccccc2c1	-7%	25µM*	56µM*	10%	4µM*	?
Cc1sc(-c2ccccn2)nc1OC(=O)c1ccc(F)cc1F	-11%	79µM*	-7%	16µM*	10µM*	30%
OCc1ccccc1OCCCN1CCC(Cc2ccccc2)CC1	1%	?	22µM*	3%	35µM*	?
O=C(Nc1ccccc1)c1sc2cc(C(F)(F)F)cnc2c1-c1cccs1	3µM*	3%	28µM*	1%	?	6%
O=C1CC(c2ccc(Cl)cc2)n2nc(N3C(=O)c4ccccc4C3=O)nc2N1 (stereo unspecified)	-4%	79µM*	?	-28%	-33%[59 µM]	25%
CC12CC3CC(C)(C1)CC(Nc1nc(N4CCOCC4)nc4ccccc14)(C3)C2	-3%	4%	4%	7%	?	70%
c1nc(NCCc2cnc[nH]2)c2ccc(-c3ccc4c(c3)OCO4)cc2n1	.	.	79µM*	.	.	.
